Most compounds without a hit are left out; they make up all but 1.3% or so of the library.
ZTA DNA inh – counter-screen for EBNA-1 inhibitors: inhibitors of Epstein-Barr virus ZTA; ZTA-DNA binding, fluorescence polarization; inhibition, % at 11 µM; hit rate 0.15% among 320,000; in the data active means inhibition above about 33%
LYPLA1 counter – counter-screen for PME1 inhibitors: inhibitors of human LYPLA1; O75608; recombinant LYPLA1, FP-Rh probe fluorescence polarization; inhibition, % at 5.9 µM; hit rate 0.16% among 320,000;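 active means inhibition above the mean of all tested compounds plus 3 SD, set per campaign, cut at about 14% in these data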;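 further: inhibitors block serine hydrolase probe labeling of LYPLA1 so polarization falls; 0% = enzyme with DMSO and 100% = wells lacking LYPLA1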
Target sequence (O75608 whole entry, looked up): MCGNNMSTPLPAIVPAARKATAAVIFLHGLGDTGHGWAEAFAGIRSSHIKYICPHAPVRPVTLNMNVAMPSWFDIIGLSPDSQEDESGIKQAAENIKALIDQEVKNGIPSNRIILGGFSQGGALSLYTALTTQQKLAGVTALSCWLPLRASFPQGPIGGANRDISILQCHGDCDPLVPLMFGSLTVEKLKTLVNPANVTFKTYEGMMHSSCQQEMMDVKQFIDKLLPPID
PREPL inhibitor – inhibits the human prolyl oligopeptidase-like enzyme; inhibition, % at 5.96 µM; hit rate 0.68% among 320,000; recombinant PREPL, fluorescence polarization activity-based probe; in the data active means inhibition above about 43%;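 further: 0% = enzyme with DMSO and 100% = wells lacking enzyme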
EBNA-1 inhibitor – blocks EBNA-1 binding to DNA; EBNA-1 DNA binding, fluorescence polarization; inhibition, % at 14.8 µM; hit rate 0.34% among 300,000; AID 1950; in the data active means inhibition above about 28%
LYPLA2 inh – blocks human lysophospholipase 2, a PME1 counter-screen. O95372. recombinant LYPLA2, FP-Rh probe fluorescence polarization. inhibition, % at 5.9 µM. hit rate 0.38% among 320,000. AID 2177;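 active means inhibition above the screen-wide mean plus 3 SD, limit set per campaign, cut at about 26% in these data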;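 further: 0% = LYPLA2 with DMSO and 100% = wells lacking LYPLA2 enzyme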
Target sequence (O95372 whole entry, looked up): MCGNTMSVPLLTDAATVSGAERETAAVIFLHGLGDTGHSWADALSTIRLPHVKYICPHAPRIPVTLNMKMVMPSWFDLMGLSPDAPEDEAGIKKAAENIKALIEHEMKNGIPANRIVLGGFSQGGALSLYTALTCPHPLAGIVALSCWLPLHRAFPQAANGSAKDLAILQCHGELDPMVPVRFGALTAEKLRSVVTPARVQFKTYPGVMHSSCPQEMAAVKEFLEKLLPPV
EBNA-1 confirm – EBNA-1 (EBV) inhibition, confirmation. shares compounds with EBNA-1 inhibitor. Recombinant EBNA-1 DBD, Cy5-DNA fluorescence polarization. inhibition, % at 14.8 µM. hit rate 35% among 830. AID 2292;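 active means mean inhibition across replicates above a set limit taken from the earlier primary screen, cut at about 28% in these data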;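 further: plate controls were EBNA-1 protein with DMSO for no effect and wells lacking EBNA-1 for full effect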
ZTA DNA inh trip – ZTA (EBV) inhibition, triplicate counter-screen; shares compounds with EBNA-1 inhibitor; Zta-ZRE DNA binding, Cy5 fluorescence polarization; inhibition, % at 11.1 µM; 830 tested, under 10 active;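 active means mean inhibition over triplicates above a set limit taken from the primary EBNA-1 screen, cut at about 37% in these data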;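 further: purified full length Zta protein with Cy5 labeled ZRE DNA probe; 0% = Zta with DMSO and 100% = wells lacking Zta protein; inhibitors lower polarization by freeing the labeled DNA probe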
An asterisk follows results filed as active; x = no result shown; + = active, no number.

SMILES	ZTA DNA inh	LYPLA1 counter	PREPL inhibitor	EBNA-1 inhibitor	LYPLA2 inh	others
CC(=O)Nc1ccc(S(=O)(=O)Nc2c(NC3CCCCC3)c3ccccc3oc2=O)cc1	-12	-3	-13	32*	-3	EBNA-1 confirm=-3;ZTA DNA inh trip=0
CCOc1ccc(NC(=O)C(=O)N/N=C\c2ccc(CNS(=O)(=O)c3ccccc3)o2)cc1	-14	-1	12	63*	-7	EBNA-1 confirm=58*;ZTA DNA inh trip=-2
CCOc1ccc(-c2c(C(=O)N/N=C(\C)c3ccncc3)nnn2-c2nonc2N)cc1	0	0	8	-16	-4
Cc1ccc(O)c(CP(=O)(c2ccccc2)c2ccccc2)c1	-1	2	2	8	10
COc1ccc(-c2csc(N3C(=O)CNC3=S)n2)cc1	-1	1	18	82*	3	EBNA-1 confirm=44*;ZTA DNA inh trip=-11
Cc1cnc(NC(=O)Nc2ccc(OCc3ccccc3)cc2)c(Br)c1	6	1	6	9	4
Cc1cc2c(Nc3ccc(C(=O)O)cc3)ncnc2s1	14	-5	6	97*	3	EBNA-1 confirm=-9;ZTA DNA inh trip=-12
Cc1c(Cl)cccc1NC(=S)NCCc1ccc(C(F)(F)F)cc1	-4	-2	5	-7	1
O=C(COc1ccccc1Cl)N1CCN(c2ccc([N+](=O)[O-])c(N3CCCCC3)c2)CC1	3	12	25	-8	1
O=C(NCCc1ccc2c(c1)OCCO2)c1ccccn1	0	-1	9	-4	1
CC(=O)Nc1ccc(S(=O)(=O)Nc2ccc(S(=O)(=O)Nc3ncccn3)cc2)cc1	8	-1	13	82*	-7	EBNA-1 confirm=7;ZTA DNA inh trip=8
COCCCn1c(SCC(=O)Nc2ccc(NC(C)=O)cc2)nc2sc3c(c2c1=O)CCC3	-1	-5	20	3	-1
CCN(c1ccccc1)S(=O)(=O)c1ccc(Oc2ccc(C(C)=O)cc2OC)nc1	-5	1	1	x	-6
Cc1ccc(-n2c(C)c([N+](=O)[O-])c3ccc(O)c(CN(C)C)c32)cc1	9	4	8	-5	9
COc1ccc(S(=O)(=O)NNC(=O)Nc2ccc(F)cc2F)c(OC)c1	-12	-1	2	1	-3
O=C(COC(=O)c1cc(NS(=O)(=O)c2cccs2)ccc1O)Nc1cc(Cl)ccc1Cl	12	-12	-7	36*	-25	EBNA-1 confirm=15;ZTA DNA inh trip=6
CCOc1ccc2nc3ccc4[nH]onc4c3c2c1	1	-6	12	31*	-5	EBNA-1 confirm=9;ZTA DNA inh trip=-1
Cc1[nH]c2ccccc2c1/C=N\NC(=O)CNc1ccc2c(c1)OCO2	-3	3	29	6	-1
CCOc1cc(CNc2ccc(N3CCCC3)cc2)cc(Cl)c1OC	159*	1	37	97*	-4
COc1ccc(O)c(/C=N/NC(=O)CCC(=O)Nc2ccc(C)cc2)c1	10	2	1	50*	4	EBNA-1 confirm=0;ZTA DNA inh trip=6
COc1ccc(CCN(C)C(=O)c2c(C)noc2C)cc1OC	3	-1	13	x	2
OCCN(CCO)c1ccc2ccccc2c1	18	1	35	-2	7
COc1cc(/C=C2/CCc3ccccc3C2=O)cc(OC)c1OC	8	5	7	-1	30*
COc1ccc(CN(C)C(=O)CNC(=O)c2cccs2)c(OC)c1	11	-6	-4	x	-6
COc1ccc(CC2(CO)CCN(Cc3ccc(NC(C)=O)cc3)CC2)cc1	4	-4	-11	46*	2	EBNA-1 confirm=0;ZTA DNA inh trip=5
SMILES	ZTA DNA inh	LYPLA1 counter	PREPL inhibitor	EBNA-1 inhibitor	LYPLA2 inh	others
CCC(=O)NC(=S)Nc1ccc(NC(=O)c2ccc(C)c([N+](=O)[O-])c2)cc1	1	-5	5	43*	-5	EBNA-1 confirm=33*;ZTA DNA inh trip=5
C=CCOc1c(Cl)cc(CNc2ccc(C)c(Cl)c2)cc1OC	7	-6	28	-2	-3
Cc1cc(OCC(=O)NCC(c2ccc(F)cc2)N2CCOCC2)ccc1Cl (stereo not drawn)	-8	2	18	x	3
COC(=O)c1ccc(CNC(=O)COC(=O)c2cccs2)cc1	x	x	-2	x	x
COc1ccc(N2CCN(c3nc4c(c(=O)[nH]c(=O)n4C)n3Cc3cccc(C)c3)CC2)cc1	-12	4	51*	-2	7
CCCC(=O)C1=C(O)C(C(=O)OC)C(C)(C)CC1=Nc1ccc(N)cc1 (stereo not drawn)	15	-3	-10	3	1
CN1C(=O)c2cccc(NCCCN3C(=O)c4ccccc4C3=O)c2C1=O	4	5	7	21	4
CC1=C(C(=O)OCc2ccccc2)C(/C=C/c2ccccc2)NC(=S)N1 (stereo not drawn)	-13	-9	-33	9	49*
COc1ccc(CCNC(=O)CN(c2ccccc2OC)S(C)(=O)=O)cc1OC	-12	2	6	-11	7
O=C(Nc1ccc2c(c1)OCO2)C1CCN(c2ccc(S(=O)(=O)N3CCOCC3)cc2)CC1	3	0	9	29*	0	EBNA-1 confirm=11;ZTA DNA inh trip=8
COc1ccc2nc(NC(=O)CC3Oc4ccccc4NC3=O)sc2c1 (stereo not drawn)	9	0	-6	56*	0	EBNA-1 confirm=20;ZTA DNA inh trip=11
COc1ccc2[nH]c(CN3CCN(CCC(C)C)C(CCO)C3)c(C)c2c1 (stereo not drawn)	10	-1	29	1	3
COc1ccc2cc(C(=O)/C=C/c3cc(OC)c(OC)c(OC)c3)ccc2c1	13	-7	34	48*	1	EBNA-1 confirm=0;ZTA DNA inh trip=8
Cc1cc(C)c2cccc(NC(=S)NC(=O)c3ccccc3)c2n1	2	-10	9	34*	-21	EBNA-1 confirm=28*;ZTA DNA inh trip=5
O=C(NCC1OCCc2ccccc21)c1ccc(NC(=O)c2ccc(Cl)cc2Cl)cc1 (stereo not drawn)	4	-9	-12	70*	-21	EBNA-1 confirm=47*;ZTA DNA inh trip=-2
O=C(CSCc1ccc(Cl)cc1)N/N=C/c1ccc(OCC(=O)Nc2ccccc2)cc1	8	-2	-11	52*	-3	EBNA-1 confirm=29*;ZTA DNA inh trip=1
CN1CCN(c2nc(-c3ccccn3)nc3ccccc23)CC1	-6	3	11	63*	0	EBNA-1 confirm=5;ZTA DNA inh trip=-2
COc1ccccc1C(=O)Nc1cccc2nc(C)ccc12	-10	2	-2	2	6
O=C(CNc1ccc2c(c1)OCO2)N/N=C\c1ccccc1Cl	13	2	50*	9	-2
COc1cccc(C2=CC(c3ccc(N(C)C)cc3)n3ncnc3N2)c1 (stereo not drawn)	8	4	63*	-12	2
O=C(CNC(=O)c1ccc(-c2ccccc2)cc1)OCc1c(F)cccc1Cl	-17	2	-11	44*	4	EBNA-1 confirm=76*;ZTA DNA inh trip=-12
CCOc1ccccc1C(=O)NCC(=O)N(C)Cc1cccnc1	-15	1	-1	-6	0
COc1cc(/C=C(/C#N)c2nc3ccccc3[nH]2)ccc1OC(=O)c1ccco1	-7	-10	83*	5	-21

Bioassay records as filed in PubChem.
